# Many of the other results were omitted from the sample, so hits are more common in it than they were.
# IDE exosite inh: exo-site inhibitors of human insulin-degrading enzyme; purified IDE, FL-6b probe fluorescence polarization; stronger effect = lower value; z-score at 20 µM; 6.3% of 17,000 active; AID 1259349;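 active = z-score of -3 or lower, meaning strong loss of probe binding signal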;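 also: His-tagged human IDE residues 42-1019 made in E. coli with 30 nM FL-6b probe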
# Target sequence (P14735 42-1019 limits assumed): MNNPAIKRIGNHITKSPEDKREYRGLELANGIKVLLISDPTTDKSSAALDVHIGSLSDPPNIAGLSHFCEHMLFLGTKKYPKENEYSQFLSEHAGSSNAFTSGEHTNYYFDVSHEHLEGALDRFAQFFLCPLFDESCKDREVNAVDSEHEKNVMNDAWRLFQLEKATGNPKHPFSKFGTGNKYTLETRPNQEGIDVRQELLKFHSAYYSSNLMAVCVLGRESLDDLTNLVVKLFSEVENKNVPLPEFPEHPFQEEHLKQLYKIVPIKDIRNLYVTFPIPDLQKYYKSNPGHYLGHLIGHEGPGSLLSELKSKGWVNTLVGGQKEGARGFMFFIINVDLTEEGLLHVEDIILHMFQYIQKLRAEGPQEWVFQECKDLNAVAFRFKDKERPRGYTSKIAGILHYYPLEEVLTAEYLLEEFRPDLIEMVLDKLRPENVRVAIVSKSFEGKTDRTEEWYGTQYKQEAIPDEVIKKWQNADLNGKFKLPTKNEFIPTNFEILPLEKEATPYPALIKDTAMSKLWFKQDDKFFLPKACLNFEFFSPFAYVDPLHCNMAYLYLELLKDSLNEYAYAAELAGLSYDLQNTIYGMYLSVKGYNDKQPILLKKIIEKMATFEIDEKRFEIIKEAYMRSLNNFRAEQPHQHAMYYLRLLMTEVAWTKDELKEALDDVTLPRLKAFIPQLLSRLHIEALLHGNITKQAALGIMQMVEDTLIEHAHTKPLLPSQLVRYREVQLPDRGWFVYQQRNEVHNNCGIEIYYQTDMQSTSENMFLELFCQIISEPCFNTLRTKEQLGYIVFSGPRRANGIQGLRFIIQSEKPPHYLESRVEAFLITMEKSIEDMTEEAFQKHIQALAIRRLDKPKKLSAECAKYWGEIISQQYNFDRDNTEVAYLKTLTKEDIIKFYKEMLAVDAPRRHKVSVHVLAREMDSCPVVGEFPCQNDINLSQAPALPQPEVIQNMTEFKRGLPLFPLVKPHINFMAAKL
# An asterisk follows results filed as active.
SMILES,IDE exosite inh
O=C(c1ccc(F)cc1)N1C[C@@H]2N[C@H](C1)C2c1ccc(-c2cccnc2)cc1 (stereo not given in full),-0.19
O=C(Nc1cccc(F)c1)N1CC(=O)N2[C@H](CO)[C@H](c3ccc(-c4ccccc4F)cc3)[C@@H]2C1,4.1
COc1ccc2c3c([nH]c2c1)[C@@H](CO)N(Cc1cccc(F)c1)CC31CCN(C(C)=O)CC1,-4.2*
Cc1ccccc1S(=O)(=O)N1[C@@H](C#N)[C@@H](c2ccc(-c3ccccc3)cc2)[C@@H]1CO,1.8
CCC(=O)N1[C@H](CO)[C@@H](c2ccccc2)C12CN(C(=O)c1ccncc1)C2,1.2
O=C(NC1CCCC1)N1CCCCN2[C@H](CO)[C@@H](c3ccc(-c4cncnc4)cc3)[C@@H]2C1,-0.14
CCS(=O)(=O)N1CC2(CN(Cc3ccc4c(c3)OCO4)[C@H](CO)c3c2c2ccc(OC)cc2n3C)C1,0.93
CCC(=O)N1CCCCN2[C@H](CO)[C@@H](c3ccc(C#Cc4ccccc4F)cc3)[C@@H]2C1,-5.8*
O=C(C1CCCCC1)N1CC(=O)N2[C@H](C1)[C@@H](c1ccc(-c3ccccc3F)cc1)[C@@H]2CO,-2.7
COc1ccc(NC(=O)N2C[C@@H](O)COC[C@H]3O[C@H](CC(=O)NCc4ccncn4)CC[C@@H]32)cc1,-0.24
Cc1ccc(-c2ccccc2[C@@H]2[C@@H](C#N)N(C(=O)NC3CCCC3)[C@H]2CO)cc1,1.3
Cc1cccc(-c2ccc([C@@H]3[C@@H](CO)N4C(=O)CN(C(=O)c5cccnc5)C[C@H]34)cc2)c1,-4.2*
CN(C)C(=O)c1ccc(-c2ccc([C@H]3[C@H](CO)N4C(=O)CN(C(=O)C5CC5)C[C@@H]34)cc2)cc1,-0.22
CCCNC(=O)N1CC(=O)N2[C@H](CO)[C@H](c3ccc(C#Cc4cccc(F)c4)cc3)[C@H]2C1,0.55
CCCNC(=O)N1CC(=O)N2[C@H](CO)[C@@H](c3ccc(C#Cc4cccc(F)c4)cc3)[C@H]2C1,-3.7*
COc1cccc(NC(=O)N[C@@H]2C=C[C@@H](CC(=O)NCc3ccncn3)O[C@@H]2CO)c1,1.7
CN1CCN(C(=O)[C@@H]2[C@@H](CO)[C@@H]3Cn4c(ccc(-c5ccncc5)c4=O)[C@@H]3N2CC2CC2)CC1,1.2
CCCC#Cc1ccc([C@H]2[C@H]3CN(S(=O)(=O)CC)CCCCN3[C@H]2CO)cc1,2.3
O=C(Cc1ccccn1)N1CC(=O)N2[C@@H](CO)[C@@H](c3ccc(-c4ccc(F)cc4)cc3)[C@@H]2C1,2.9
COc1ccc2c3c(n(C)c2c1)[C@@H](CO)N(Cc1cccnc1)CC31CCN(C(=O)NC(C)C)CC1,-5.9*
O=C(c1cccc(F)c1)N1CCCCN2[C@@H](CO)[C@H](c3ccc(-c4ccncc4)cc3)[C@@H]2C1,1.1
COCC(=O)N1CC(=O)N2[C@H](CO)[C@@H](c3ccc(C#CC(C)C)cc3)[C@H]2C1,0.86
C/C=C/c1ccc([C@@H]2[C@@H](CO)N3C(=O)CN(Cc4ccc(C)cc4)C[C@H]23)cc1,5
CC(C)C#Cc1ccc([C@@H]2[C@@H](CO)N3CCCCN(C(=O)c4ccc(F)cc4)C[C@@H]23)cc1,1
OC[C@@H]1[C@@H](c2ccc(C#Cc3ccccc3)cc2)[C@@H]2CN(CC3CCOCC3)CCCCN12,-2.6
SMILES,IDE exosite inh
CO[C@H]1CN(C)C(=O)c2cc(NC(=O)Nc3cc(F)ccc3F)ccc2OC[C@H](C)NC[C@@H]1C,0.19
CCC(=O)N1CCCCN2[C@H](C1)[C@H](c1ccc(-c3cccnc3)cc1)[C@@H]2CO,2.5
CCC(=O)N1CCCCN2[C@@H](CO)[C@H](c3ccc(/C=C/c4ccccc4)cc3)[C@@H]2C1,-7.2*
COc1cccc(-c2ccccc2[C@@H]2[C@H](C#N)N(C(=O)Cc3ccccc3)[C@H]2CO)c1,0.95
O=C(CC1CC1)N1CC(=O)N2[C@H](C1)[C@H](c1ccc(-c3cccnc3)cc1)[C@@H]2CO,0.43
Cc1ccccc1S(=O)(=O)N1CCCCN2[C@H](CO)[C@@H](c3ccc(-c4cccc(F)c4)cc3)[C@H]2C1,4.1
Cc1cccc(-c2ccc([C@H]3[C@@H](CO)N4C(=O)CN(C(=O)c5ccc6c(c5)OCO6)C[C@@H]34)cc2)c1,-3.1*
Cc1cccc(S(=O)(=O)N2CCCCN3[C@H](CO)[C@H](c4ccc(-c5ccncc5)cc4)[C@H]3C2)c1,1.5
OC[C@H]1[C@H](c2ccc(Br)cc2)[C@@H]2CN(Cc3cncnc3)CCCCN12,2.8
Cc1noc(C)c1S(=O)(=O)Nc1ccc2c(c1)CC(=O)N([C@@H](C)CO)C[C@@H](C)[C@@H](CN(C)Cc1ccc(Oc3ccccc3)cc1)O2,0.55
COCC(=O)N1[C@@H](CO)[C@@H](c2ccccc2)C12CN(C(=O)c1ccccc1)C2,0.85
O=C(NC1CCCC1)N1CCCCN2[C@H](CO)[C@@H](c3ccc(-c4cccnc4)cc3)[C@@H]2C1,-1.3
Cc1cccc(-c2ccc([C@@H]3[C@@H](CO)N4C(=O)CN(C(=O)c5ccccc5)C[C@@H]34)cc2)c1,-5.2*
O=C(NC1CCCC1)N1CCCCN2[C@H](CO)[C@@H](c3ccc(-c4ccccc4)cc3)[C@H]2C1,1.8
Cc1cccc(-c2ccc([C@@H]3[C@@H](CO)N4CCCCN(C(=O)c5ccncc5)C[C@H]34)cc2)c1,-3.1*
CS(=O)(=O)N1CCCCN2[C@H](CO)[C@H](c3ccc(C#Cc4ccccn4)cc3)[C@@H]2C1,1.3
CCC(=O)N1[C@H](C#N)[C@H](c2ccccc2-c2cccc(C)c2)[C@H]1CO,0.99
CC(=O)N1CC(=O)N2[C@H](CO)[C@H](c3ccc(-c4ccc(C(=O)N(C)C)cc4)cc3)[C@@H]2C1,2.4
CC(C)C#Cc1ccc([C@@H]2[C@@H](C#N)N(C(=O)CN(C)C)[C@@H]2CO)cc1,1.7
C/C=C/c1ccc([C@@H]2[C@@H](CO)N3C(=O)CN(C(=O)Nc4ccc(F)cc4)C[C@H]23)cc1,0.19
CCC(=O)N1CCCCN2[C@@H](CO)[C@H](c3ccc(-c4ccc(F)cc4)cc3)[C@@H]2C1,2.7
CCNC[C@H]1[C@@H](c2ccccc2)[C@@H](CO)N1C(=O)Cc1ccccn1,1.4
CN(C)CC(=O)N1[C@@H](C#N)[C@H](c2ccc(-c3ccccc3F)cc2)[C@@H]1CO,-4.5*
Cc1ccccc1S(=O)(=O)N1CCCCN2[C@H](C1)[C@H](c1ccc(-c3cccnc3)cc1)[C@@H]2CO,4.1
O=C(c1cccnc1)N1CC(=O)N2[C@H](CO)[C@@H](c3ccc(-c4cccnc4)cc3)[C@@H]2C1,-1.9
SMILES,IDE exosite inh
C/C=C/c1ccc([C@H]2[C@@H](CO)N3C(=O)CN(C(=O)CC4CC4)C[C@@H]23)cc1,-1.4
O=C(Cc1ccccn1)N1CC(=O)N2[C@H](CO)[C@@H](c3ccc(C#CC4CC4)cc3)[C@H]2C1,3.5
COc1ccccc1-c1ccc([C@H]2[C@@H](CO)N(C(=O)NC3CCCCC3)[C@H]2C#N)cc1,-6.9*
CCCC#Cc1ccc([C@H]2[C@H]3CN(C(=O)NC4CCCC4)CCCCN3[C@H]2CO)cc1,-1.2
COCC(=O)N1CCCCN2[C@H](C1)[C@@H](c1ccc(C#Cc3cccnc3)cc1)[C@@H]2CO,-0.14
COc1ccc(-c2ccc([C@H]3[C@@H](C#N)N(C(=O)c4cccc(F)c4)[C@H]3CO)cc2)cc1,3.1
Cc1cccc(-c2ccc([C@@H]3[C@@H](CO)N4CCCCN(CCC(F)(F)F)C[C@H]34)cc2)c1,-2.9
